In PubChem BioAssay (NCATS):
Results filed as inconclusive are left out. A call without a number means that no potency is given here. Active and inactive are the calls of the source. Calls follow the shape of the full dose curve.

Tested on: not listed separately
Experiment: Natriuretic polypeptide receptor (hNpr1) antagonism - Pilot counterscreen GloSensor control cell line (AID 1347045); also: potency is read from the fitted curve at half-maximal effect
Conditions: HEK293 cGMP GloSensor cells, SNP-stimulated luminescence, 20 min; series mostly up to 38.3 µM
Outline: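 The SNP-driven cGMP luminescence signal (50 uM, 20 min, room temperature) was measured in GloSensor HEK293 control cells. Compounds were tested as a LOPAC titration series and preincubated for 30-50 min.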

Compound | Potency
Nc1ccc(-c2nc3ccc(-c4nc5ccc(N)cc5[nH]4)cc3[nH]2)cc1 | inactive
CCCCCCN(CCCCCC)C(=O)Cc1c(-c2ccc(F)cc2)[nH]c2ccccc12 | inactive
CC[C@@H]1Cc2cc(O)ccc2C2=C1c1ccc(O)cc1C[C@H]2CC | 20.7 µM (active)
N=C(N)c1ccccc1 | inactive
CCCC(=O)NCCc1c2n(c3ccc(OC)cc13)CCCc1ccccc1-2 | inactive
CCCCOc1cc(CC2CNC(=O)N2)ccc1OC (configuration not stated) | inactive
NCC(O)c1ccc(O)c(O)c1 (configuration not stated) | inactive
COc1cc(C(O)C(=O)O)ccc1O (configuration not stated) | inactive
c1ccc(C(NCc2cccnc2)(c2ccccc2)c2ccccc2)cc1 | inactive
CC(C)(C)NCC(O)COc1cccc2[nH]c(=O)[nH]c12 (configuration not stated) | inactive
COc1ccc(-c2cc3ncc(C)n3c(Nc3ncccc3C(N)=O)n2)cc1OC | inactive
CC(N)=NCCCC[C@@H](N)C(=O)O | inactive
CCN(CC)CCOC(=O)c1cc(Cl)c(N)cc1OC | inactive
NC1CONC1=O (configuration not stated) | inactive
NC(N)=N[C@@H](CCC(=O)O)C(=O)O | inactive
CC1CCN=C(N)S1 (configuration not stated) | inactive
NCCNS(=O)(=O)c1cccc2c(Cl)cccc12 | inactive
O=c1cc(O)cc(/C=C/c2ccc(O)c(O)c2)o1 | inactive
NC(N)=NC(N)=Nc1ccccc1 | inactive

Compound | Potency
CN1Cc2sccc2C(c2ccc(O)c(O)c2)C1 (configuration not stated) | inactive
C#CC(N)CCC(=O)O (configuration not stated) | inactive
CCCc1c(OCCCOc2ccc(OCC(=O)O)cc2)ccc(C(C)=O)c1O | inactive
O=c1oc(Cl)c(Cl)c2ccccc12 | 13.1 µM (active)
COC(=O)C1=C(C)NC(C)=C([N+](=O)[O-])C1c1ccccc1C(F)(F)F (configuration not stated) | inactive
O=C(O)CCC(=O)N1CCCC1C(=O)O (configuration not stated) | inactive
CC(=O)O[C@H]1CC2(C)[C@@H](C[C@@H](O)[C@H]3[C@@]4(C)CC[C@@H](O)[C@@H](C)[C@@H]4CC[C@@]32C)C1=C(CCC=C(C)C)C(=O)O (some centres not stated) | inactive
Nc1ncnc2c1nc(Br)n2C1OC2COP(=O)(O)O[C@@H]2C1O (some centres not stated) | inactive
COc1ccc(-c2ccc(N)[n+](CCCC(=O)O)n2)cc1 | inactive
N=C(N)c1ccc(N)cc1 | inactive
CC(N)(Cc1ccc(O)c(O)c1)C(=O)O (configuration not stated) | inactive
Nc1ncnc2c1ncn2C1CCCC1 | inactive
[Li+] | inactive
COc1cccc(OC)c1OCCNCC1CSc2ccccc2O1 (configuration not stated) | inactive
C[C@@H](NCCc1ccc(O)cc1)[C@@H](O)c1ccc(O)cc1 | inactive
CC(/C=C/c1cccc(Oc2ccc(F)cc2)c1)N(O)C(N)=O (configuration not stated) | inactive
O=C1NC(=O)c2cc(Nc3ccccc3)c(Nc3ccccc3)cc21 | inactive
Cc1cccc(C2CN(C)CCc3c2cc(O)c(O)c3Cl)c1 (configuration not stated) | inactive
CCC(=O)N1CCN(C(=O)c2ccccc2)CC1 | inactive

Target: Atrial natriuretic peptide receptor 1 (Homo sapiens) (UniProt P16066)
Experiment: Natriuretic polypeptide receptor (hNpr1) antagonism - Pilot screen (AID 1347049);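 also: HEK293 cells with hNpr1 and GloSensor cGMP luciferase stimulated by 0.1 nM hNppA; agonist-evoked cGMP luminescence read 20 min after hNppA addition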
Conditions: hNpr1 cells, antagonist mode cGMP read-out; series mostly up to 57.5 µM
Outline: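 Receptor antagonism read as cGMP-dependent luminescence in hNpr1/pGS-40F HEK293 cells: pre-read after 30 min compound exposure, post-read 20 min after hNppA agonist at 0.1 nM final, all at room temperature, protected from light; A-71915 titration as control.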

Chain of Atrial natriuretic peptide receptor 1 (Homo sapiens) (P16066 whole entry, looked up): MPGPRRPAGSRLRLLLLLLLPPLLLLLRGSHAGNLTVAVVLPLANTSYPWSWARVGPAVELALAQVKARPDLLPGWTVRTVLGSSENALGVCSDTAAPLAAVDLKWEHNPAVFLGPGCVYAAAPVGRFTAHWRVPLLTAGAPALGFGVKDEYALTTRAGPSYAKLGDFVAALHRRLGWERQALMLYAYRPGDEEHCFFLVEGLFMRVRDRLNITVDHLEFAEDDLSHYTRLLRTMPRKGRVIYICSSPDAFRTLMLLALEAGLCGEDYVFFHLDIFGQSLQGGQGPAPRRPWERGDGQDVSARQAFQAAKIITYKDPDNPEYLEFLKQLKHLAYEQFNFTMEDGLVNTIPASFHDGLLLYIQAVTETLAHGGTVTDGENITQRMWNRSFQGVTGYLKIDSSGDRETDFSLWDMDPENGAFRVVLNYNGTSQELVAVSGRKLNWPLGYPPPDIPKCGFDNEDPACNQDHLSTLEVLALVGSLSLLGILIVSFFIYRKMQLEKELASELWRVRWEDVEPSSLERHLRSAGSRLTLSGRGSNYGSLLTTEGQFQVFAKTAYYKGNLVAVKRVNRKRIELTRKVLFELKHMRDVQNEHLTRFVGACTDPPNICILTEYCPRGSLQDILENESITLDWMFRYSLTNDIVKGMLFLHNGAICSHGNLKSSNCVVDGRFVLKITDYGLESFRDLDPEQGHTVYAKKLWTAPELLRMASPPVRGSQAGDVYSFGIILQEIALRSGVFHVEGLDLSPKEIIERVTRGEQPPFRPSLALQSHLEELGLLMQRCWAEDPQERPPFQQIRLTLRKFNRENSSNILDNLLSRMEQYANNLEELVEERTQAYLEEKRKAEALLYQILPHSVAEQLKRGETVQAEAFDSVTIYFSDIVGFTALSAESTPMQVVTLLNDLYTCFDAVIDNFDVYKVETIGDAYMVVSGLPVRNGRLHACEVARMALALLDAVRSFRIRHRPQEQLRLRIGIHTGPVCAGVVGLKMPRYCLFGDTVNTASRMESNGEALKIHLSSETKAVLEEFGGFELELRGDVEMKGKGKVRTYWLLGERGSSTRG

Compound | Potency
Nc1ccc(-c2nc3ccc(-c4nc5ccc(N)cc5[nH]4)cc3[nH]2)cc1 | inactive
N=C(N)c1ccccc1 | inactive
CCCCOc1cc(CC2CNC(=O)N2)ccc1OC (configuration not stated) | inactive
NCC(O)c1ccc(O)c(O)c1 (configuration not stated) | inactive
COc1cc(C(O)C(=O)O)ccc1O (configuration not stated) | inactive
c1ccc(C(NCc2cccnc2)(c2ccccc2)c2ccccc2)cc1 | inactive
COc1ccc(-c2cc3ncc(C)n3c(Nc3ncccc3C(N)=O)n2)cc1OC | inactive
CCN(CC)CCOC(=O)c1cc(Cl)c(N)cc1OC | inactive
NC1CONC1=O (configuration not stated) | inactive
NCCNS(=O)(=O)c1cccc2c(Cl)cccc12 | inactive
O=c1cc(O)cc(/C=C/c2ccc(O)c(O)c2)o1 | inactive
NC(N)=NC(N)=Nc1ccccc1 | inactive
CN1Cc2sccc2C(c2ccc(O)c(O)c2)C1 (configuration not stated) | inactive
C#CC(N)CCC(=O)O (configuration not stated) | inactive
CCCc1c(OCCCOc2ccc(OCC(=O)O)cc2)ccc(C(C)=O)c1O | inactive
COC(=O)C1=C(C)NC(C)=C([N+](=O)[O-])C1c1ccccc1C(F)(F)F (configuration not stated) | inactive
O=C(O)CCC(=O)N1CCCC1C(=O)O (configuration not stated) | inactive
CC(=O)O[C@H]1CC2(C)[C@@H](C[C@@H](O)[C@H]3[C@@]4(C)CC[C@@H](O)[C@@H](C)[C@@H]4CC[C@@]32C)C1=C(CCC=C(C)C)C(=O)O (some centres not stated) | inactive
Nc1ncnc2c1nc(Br)n2C1OC2COP(=O)(O)O[C@@H]2C1O (some centres not stated) | inactive
COc1ccc(-c2ccc(N)[n+](CCCC(=O)O)n2)cc1 | inactive
CC(N)(Cc1ccc(O)c(O)c1)C(=O)O (configuration not stated) | inactive
Nc1ncnc2c1ncn2C1CCCC1 | inactive
[Li+] | inactive
C[C@@H](NCCc1ccc(O)cc1)[C@@H](O)c1ccc(O)cc1 | inactive
CC(/C=C/c1cccc(Oc2ccc(F)cc2)c1)N(O)C(N)=O (configuration not stated) | inactive
O=C1NC(=O)c2cc(Nc3ccccc3)c(Nc3ccccc3)cc21 | inactive
CCC(=O)N1CCN(C(=O)c2ccccc2)CC1 | inactive

Target: Atrial natriuretic peptide receptor 2 (Homo sapiens) (UniProt P20594)
Experiment: Natriuretic polypeptide receptor (hNpr2) antagonism - Pilot subtype selectivity assay (AID 1347050); also: potency is read from the fitted curve at half-maximal effect
Conditions: NPR2-expressing cells, cGMP antagonist-mode read-out; series mostly up to 38.3 µM
Outline: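 Antagonist mode: compounds (LOPAC1280, seven 1:5 dilutions) added 30 min before 1 nM hNppC stimulation of hNpr2-HEK293 cGMP-sensor cells; luminescence read before and 20 min after agonist at ambient temperature.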

Chain of Atrial natriuretic peptide receptor 2 (Homo sapiens) (P20594 whole entry, looked up): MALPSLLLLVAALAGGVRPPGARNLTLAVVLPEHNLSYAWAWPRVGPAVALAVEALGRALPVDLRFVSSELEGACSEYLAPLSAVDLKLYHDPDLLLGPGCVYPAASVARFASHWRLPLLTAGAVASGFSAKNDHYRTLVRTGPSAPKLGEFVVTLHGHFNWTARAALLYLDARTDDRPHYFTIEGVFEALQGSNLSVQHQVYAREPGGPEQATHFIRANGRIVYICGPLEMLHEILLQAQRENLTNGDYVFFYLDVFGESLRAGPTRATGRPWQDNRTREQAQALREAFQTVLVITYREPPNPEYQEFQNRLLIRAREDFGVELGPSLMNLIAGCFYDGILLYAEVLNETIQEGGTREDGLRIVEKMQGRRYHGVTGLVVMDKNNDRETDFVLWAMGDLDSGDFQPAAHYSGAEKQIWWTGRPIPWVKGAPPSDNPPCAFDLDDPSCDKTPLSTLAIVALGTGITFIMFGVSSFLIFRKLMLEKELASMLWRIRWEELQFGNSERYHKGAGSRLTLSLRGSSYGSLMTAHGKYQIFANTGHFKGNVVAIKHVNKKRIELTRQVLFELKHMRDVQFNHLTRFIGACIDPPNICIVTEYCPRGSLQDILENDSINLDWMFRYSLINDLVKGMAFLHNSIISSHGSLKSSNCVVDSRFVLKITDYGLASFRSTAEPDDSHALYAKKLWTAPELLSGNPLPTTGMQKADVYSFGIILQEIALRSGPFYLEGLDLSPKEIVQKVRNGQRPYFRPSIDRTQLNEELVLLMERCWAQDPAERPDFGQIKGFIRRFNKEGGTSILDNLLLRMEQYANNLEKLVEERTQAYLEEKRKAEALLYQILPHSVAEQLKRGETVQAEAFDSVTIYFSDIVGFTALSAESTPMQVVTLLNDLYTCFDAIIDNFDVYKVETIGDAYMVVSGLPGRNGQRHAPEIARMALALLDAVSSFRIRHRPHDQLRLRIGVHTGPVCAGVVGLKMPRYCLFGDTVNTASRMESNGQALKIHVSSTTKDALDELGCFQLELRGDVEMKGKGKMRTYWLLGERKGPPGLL

Compound | Potency
Nc1ccc(-c2nc3ccc(-c4nc5ccc(N)cc5[nH]4)cc3[nH]2)cc1 | inactive
CCCCCCN(CCCCCC)C(=O)Cc1c(-c2ccc(F)cc2)[nH]c2ccccc12 | inactive
CC[C@@H]1Cc2cc(O)ccc2C2=C1c1ccc(O)cc1C[C@H]2CC | inactive
N=C(N)c1ccccc1 | inactive
CCCC(=O)NCCc1c2n(c3ccc(OC)cc13)CCCc1ccccc1-2 | inactive
CCCCOc1cc(CC2CNC(=O)N2)ccc1OC (configuration not stated) | inactive
NCC(O)c1ccc(O)c(O)c1 (configuration not stated) | inactive
COc1cc(C(O)C(=O)O)ccc1O (configuration not stated) | inactive
c1ccc(C(NCc2cccnc2)(c2ccccc2)c2ccccc2)cc1 | inactive
CC(C)(C)NCC(O)COc1cccc2[nH]c(=O)[nH]c12 (configuration not stated) | inactive
COc1ccc(-c2cc3ncc(C)n3c(Nc3ncccc3C(N)=O)n2)cc1OC | inactive
CC(N)=NCCCC[C@@H](N)C(=O)O | inactive
CCN(CC)CCOC(=O)c1cc(Cl)c(N)cc1OC | inactive
NC(N)=N[C@@H](CCC(=O)O)C(=O)O | inactive
CC1CCN=C(N)S1 (configuration not stated) | inactive
NCCNS(=O)(=O)c1cccc2c(Cl)cccc12 | inactive
O=c1cc(O)cc(/C=C/c2ccc(O)c(O)c2)o1 | inactive
NC(N)=NC(N)=Nc1ccccc1 | inactive
CN1Cc2sccc2C(c2ccc(O)c(O)c2)C1 (configuration not stated) | inactive

Compound | Potency
C#CC(N)CCC(=O)O (configuration not stated) | inactive
CCCc1c(OCCCOc2ccc(OCC(=O)O)cc2)ccc(C(C)=O)c1O | inactive
O=c1oc(Cl)c(Cl)c2ccccc12 | 13.1 µM (active)
COC(=O)C1=C(C)NC(C)=C([N+](=O)[O-])C1c1ccccc1C(F)(F)F (configuration not stated) | inactive
O=C(O)CCC(=O)N1CCCC1C(=O)O (configuration not stated) | inactive
CC(=O)O[C@H]1CC2(C)[C@@H](C[C@@H](O)[C@H]3[C@@]4(C)CC[C@@H](O)[C@@H](C)[C@@H]4CC[C@@]32C)C1=C(CCC=C(C)C)C(=O)O (some centres not stated) | inactive
Nc1ncnc2c1nc(Br)n2C1OC2COP(=O)(O)O[C@@H]2C1O (some centres not stated) | inactive
COc1ccc(-c2ccc(N)[n+](CCCC(=O)O)n2)cc1 | inactive
N=C(N)c1ccc(N)cc1 | inactive
CC(N)(Cc1ccc(O)c(O)c1)C(=O)O (configuration not stated) | inactive
Nc1ncnc2c1ncn2C1CCCC1 | inactive
[Li+] | inactive
COc1cccc(OC)c1OCCNCC1CSc2ccccc2O1 (configuration not stated) | inactive
C[C@@H](NCCc1ccc(O)cc1)[C@@H](O)c1ccc(O)cc1 | inactive
CC(/C=C/c1cccc(Oc2ccc(F)cc2)c1)N(O)C(N)=O (configuration not stated) | inactive
O=C1NC(=O)c2cc(Nc3ccccc3)c(Nc3ccccc3)cc21 | inactive
Cc1cccc(C2CN(C)CCc3c2cc(O)c(O)c3Cl)c1 (configuration not stated) | inactive
CCC(=O)N1CCN(C(=O)c2ccccc2)CC1 | inactive
